Shown are actives, neighbours in structure and some others; about 11% of the full set was active somewhere.
IMPase Li inh: IMPase inhibition in cells with lithium potentiation; CHO-M1 cells, IP1 TR-FRET (IP-One), carbachol + lithium; Potency, µM (doses to about 59.4 µM), actives largely listed as inhibitors; 210,000 compounds, 0.35% hits; AID 1457; active means well fitted curve in the direction sought with a large enough effect; inconclusive means small, poorly fitted or top-dose-only effect, or another doubt; inactive means no such curve, though single readings can be large; an effect the other way counts as inactive or inconclusive;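 further: IP1 builds up when IMPase is blocked and the TR-FRET signal falls; nearly all actives have a fitted effect of over 50% in size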
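CHO-M1, 2000 cells/well, 16–30 h culture; cpd + low Li+, 30 min 37C; lysis with d2-IP1/Eu-anti-IP1 Ab, 10 min RT; TR-FRET 665/620 ratio and 620 channel; AC50 via Hill.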
IMPase inh: IMPase inhibition in cells; P97697; CHO-M1 cells, IP1 accumulation, HTRF TR-FRET ratio; inhibition (IP1 accumulation), % at 46.1 µM; 120,000 tested, under 10 active; AID 901; active means well fitted curve in the direction sought with a large enough effect in the signal ratio, not every such curve was filed as active; inconclusive means small, poorly fitted or top-dose-only effect, or a change in a side signal; inactive means no such curve, though single readings can be large or run the other way; the % refers to the signal ratio;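 further: cells stimulated with carbachol in lithium chloride buffer; higher means more IMPase inhibition seen as more IP1 and lower FRET ratio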
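Measured: the HTRF emission ratio (665/620 nm) plus the 620 nm donor channel, each fitted to the Hill equation to give AC50. Cells were CHO-M1 given compounds up to 46 uM and a 30 min carbachol stimulation at 37C.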
ALDH1A1 inh-1: ALDH1A1 (human) enzyme inhibition. P00352. Purified ALDH1A1, NADH fluorescence, propionaldehyde substrate. Potency, µM (doses to about 75.3 µM), most hits filed as inhibitors. 220,000 compounds, 7.3% hits. AID 1030
12-hLO inh: inhibitors of human 12-lipoxygenase (ALOX12); P18054; purified 12-hLO, xylenol orange hydroperoxide absorbance; Potency, µM (titrated, usually from 57.1 µM), usual class: inhibitors; 150,000 compounds, 0.12% hits; active means well fitted curve in the direction sought with a large enough effect; inconclusive means small, poorly fitted or top-dose-only effect, or another doubt; inactive means no such curve, though single readings can be large; an effect the other way counts as inactive or inconclusive; further: nearly all actives have a fitted effect of over 55% in size
Target sequence (P18054 whole entry, looked up): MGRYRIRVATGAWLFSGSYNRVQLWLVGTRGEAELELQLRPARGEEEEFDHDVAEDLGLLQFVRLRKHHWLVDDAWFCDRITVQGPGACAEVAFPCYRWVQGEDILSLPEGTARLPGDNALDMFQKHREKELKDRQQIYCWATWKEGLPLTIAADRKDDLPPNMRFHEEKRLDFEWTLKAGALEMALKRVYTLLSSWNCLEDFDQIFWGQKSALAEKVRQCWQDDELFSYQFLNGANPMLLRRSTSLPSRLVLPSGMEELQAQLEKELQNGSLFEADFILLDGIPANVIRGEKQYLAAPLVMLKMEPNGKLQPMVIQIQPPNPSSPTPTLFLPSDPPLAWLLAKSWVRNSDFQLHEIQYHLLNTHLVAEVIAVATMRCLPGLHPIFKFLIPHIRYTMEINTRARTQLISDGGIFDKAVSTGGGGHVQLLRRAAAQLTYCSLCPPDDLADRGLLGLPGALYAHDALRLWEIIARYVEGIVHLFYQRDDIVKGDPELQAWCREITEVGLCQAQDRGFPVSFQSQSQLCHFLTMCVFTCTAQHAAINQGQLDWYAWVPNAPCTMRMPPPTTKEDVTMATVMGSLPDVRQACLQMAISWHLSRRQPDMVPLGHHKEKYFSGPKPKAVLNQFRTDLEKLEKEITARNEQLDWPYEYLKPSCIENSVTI
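Purified human 12hLO (150 nM final) was preincubated with compounds for 15 min at room temperature in 25 mM Hepes pH 7.0, 0.01% Triton X-100, then reacted with 40 uM arachidonic acid for 30 min. Hydroperoxide was detected with ferrous iron/xylenol orange.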
PNC inhibitor: inhibitors of perinucleolar compartment assembly | PC3M PTB-GFP, PNC prevalence imaging, 16 h; active compounds read low | activity change (PNC), negative = inhibition, % at 10 µM | 140,000 compounds, 3.1% hits | AID 2417;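 active means readout at or below -70, meaning at least 70% loss of cells showing the perinucleolar compartment, a nuclear body marking cancer cells; inconclusive means readout between -30 and a set limit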
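PC3M cells stably expressing PTB-GFP, 750–1000 cells/well, treated 16 h at 37 °C with compound (23 nl of library stock), in duplicate. After paraformaldehyde fixation and Hoechst stain, imaged at 20x; PNC prevalence scored by image analysis.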
HPGD inh: blocks human HPGD enzyme activity; 150,000 compounds, 4.3% hits; AID 894; Potency, µM, actives largely listed as inhibitors; P15428; purified HPGD, NADH fluorescence kinetic, PGE2 substrate
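NADH formation kinetics: reaction with 30 uM PGE2 and 1 mM NAD+ (final), 20 nM enzyme, Tris-HCl pH 8 with Tween 20, after 15 min compound preincubation at room temperature. Fluorescence change, last versus first of five reads.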
ALDH1A1 inh-2: Blocks ALDH1A1 NADH production, follow-up | shares compounds with ALDH1A1 inh-1 | purified ALDH1A1, NADH fluorescence, propionaldehyde/NAD+ | Potency, µM (doses to about 57.1 µM), usual class: inhibitors | 90 compounds, 90% hits | AID 493210; calls by dose curve
A number is an active result; [ ] = dose if it differs, or a comment. Unless noted, the call rests on the fitted dose curve; in most records, active means well fitted inhibition curve with a large enough effect (not every such curve was filed as active); inconclusive means small, poorly fitted or top-dose-only effect, or another doubt; inactive means no such curve, though single readings can be large or run the other way.

What do the screens show for `CCn1c(SCC(=O)N/N=C/c2cc(OC)c(O)c(OC)c2)nc2ccccc21`?
IMPase Li inh: inactive; IMPase inh: inactive; ALDH1A1 inh-1: inconclusive; 12-hLO inh: inactive; PNC inhibitor: inactive; HPGD inh: inactive

What do the screens show for `Cc1ccc(NC(=O)CCc2c(C)nc3ncnn3c2C)cc1`?
IMPase Li inh: inactive; IMPase inh: inactive; ALDH1A1 inh-1: inactive; 12-hLO inh: inactive; PNC inhibitor: inactive; HPGD inh: inactive

Results for COCCn1c(=O)[nH]c(=O)c2c1nc(-c1cc(Br)c3c(c1)OCO3)n2Cc1ccccc1 ?
IMPase Li inh: inactive; ALDH1A1 inh-1: 0.11µM; ALDH1A1 inh-2: 0.079µM

Results for Cc1nn(CCC(=O)NNC(=S)Nc2ccc(F)cc2)c(C)c1Br ?
IMPase Li inh: inactive; ALDH1A1 inh-1: inconclusive; 12-hLO inh: inactive; PNC inhibitor: inconclusive; HPGD inh: inactive

What do the screens show for `CCCN1C(=O)c2ccc(C(=O)Nc3nccs3)cc2C1=O`?
IMPase Li inh: inactive; IMPase inh: inactive; ALDH1A1 inh-1: 0.28µM; 12-hLO inh: inactive; PNC inhibitor: -85; HPGD inh: inactive; ALDH1A1 inh-2: 0.4µM

Results for CC[C@H](C)[C@H](NC(=O)OCC1c2ccccc2-c2ccccc21)C(=O)O ?
IMPase Li inh: inactive; IMPase inh: inactive; ALDH1A1 inh-1: 0.45µM; 12-hLO inh: inactive; HPGD inh: inactive; ALDH1A1 inh-2: 1µM

What do the screens show for `CCc1ccc(C(=O)CSc2nc(-c3ccccc3)nc3c2CCCC3)cc1`?
IMPase inh: inactive

Results for COc1ccc(-c2cc(=O)c3c(O)c(OC)c(OC)c(OC)c3o2)cc1 ?
IMPase Li inh: inactive; ALDH1A1 inh-1: 0.11µM; 12-hLO inh: inactive; HPGD inh: inactive; ALDH1A1 inh-2: 0.63µM

How did CCOc1ncccc1C(=O)OCc1cccc([N+](=O)[O-])c1 do in these assays?
IMPase Li inh: inactive; ALDH1A1 inh-1: inactive

Results for COc1cccc(Cn2c(NCc3ccc(C)cc3)nc3c2c(=O)n(C)c(=O)n3C)c1 ?
IMPase inh: inactive

How did CCN(CC)C(=O)Cn1c(=O)n(Cc2ccc(C(=O)NCc3ccccc3Cl)cc2)c(=O)c2ccccc21 do in these assays?
IMPase inh: inactive

Results for Cc1ccc(Sc2nc3c(c(=O)[nH]c(=O)n3C)n2CCc2ccccc2)cc1 ?
IMPase Li inh: inactive; IMPase inh: inconclusive; ALDH1A1 inh-1: 0.63µM; 12-hLO inh: inactive; PNC inhibitor: inactive; HPGD inh: inactive; ALDH1A1 inh-2: 0.89µM

What do the screens show for `CC(C)(C)NC[C@@H](O)c1ccc(O)c(CO)n1`?
IMPase Li inh: inactive; ALDH1A1 inh-1: inactive[13.5 µM]; 12-hLO inh: inactive[11.4 µM]; HPGD inh: inactive

What do the screens show for `CC1=C(C(=O)OCc2ccccc2)C(/C=C/c2ccccc2)NC(=S)N1` (stereo unspecified)?
IMPase Li inh: inactive; IMPase inh: inactive; ALDH1A1 inh-1: 0.2µM; 12-hLO inh: inconclusive; PNC inhibitor: inactive; HPGD inh: inactive; ALDH1A1 inh-2: 0.2µM

Results for COC(=O)c1ccc(Oc2nc3c(c(=O)n(C)c(=O)n3C)n2CCC(C)C)cc1 ?
IMPase Li inh: inactive; IMPase inh: inactive; ALDH1A1 inh-1: 0.045µM; 12-hLO inh: inactive; PNC inhibitor: inactive; HPGD inh: inactive; ALDH1A1 inh-2: 0.1µM

Results for CNC(=O)[C@H](C)/C=C/C(NC(=O)OCc1ccccc1)c1ccc(C(=O)OC)cc1 (stereo partly specified) ?
IMPase Li inh: inactive; ALDH1A1 inh-1: inconclusive; 12-hLO inh: inactive; HPGD inh: inactive

How did C[C@]12CC[C@H](O)CC1=CC[C@H]1[C@@H]2CC[C@@]2(C)C(N(CCO)CCO)CC[C@@H]12 (stereo partly specified) do in these assays?
IMPase Li inh: inactive; ALDH1A1 inh-1: inactive[13.5 µM]; HPGD inh: inactive

Results for O=C1[C@H]2[C@H]3[C@H](O)[C@H](O)C/C(=N/OCc4ccccc4)[C@@H]3CC[C@@H]2C(=O)N1Cc1ccc2c(c1)OCO2 ?
ALDH1A1 inh-1: inactive[13.5 µM]

Results for CC1(C)CC(=O)CC(C2(O)C(=O)N(Cc3ccccc3)c3ccccc32)O1 (stereo unspecified) ?
IMPase Li inh: inactive; IMPase inh: inactive; ALDH1A1 inh-1: 0.063µM; 12-hLO inh: inactive; PNC inhibitor: inconclusive; HPGD inh: inactive; ALDH1A1 inh-2: 0.32µM

What do the screens show for `O=C(NCc1ccc2c(c1)OCO2)c1ccccc1`?
IMPase Li inh: inactive; ALDH1A1 inh-1: inactive

What do the screens show for `CC(C)CN1C(=O)c2ccc(C(=O)Nc3nccs3)cc2C1=O`?
IMPase Li inh: inactive; IMPase inh: inactive; ALDH1A1 inh-1: 0.45µM; 12-hLO inh: inactive; PNC inhibitor: inconclusive; HPGD inh: inactive; ALDH1A1 inh-2: 0.32µM

What do the screens show for `COc1ccccc1CN(CC(=O)NCc1ccc2c(c1)OCO2)C(=O)c1ccc2c(c1)OCCO2`?
IMPase Li inh: inactive; IMPase inh: inactive; ALDH1A1 inh-1: 0.079µM; 12-hLO inh: inactive; PNC inhibitor: inactive; HPGD inh: inactive; ALDH1A1 inh-2: 0.045µM

How did CCCN1C(=O)c2ccc(C(=O)NC3CCCCC3)cc2C1=O do in these assays?
IMPase Li inh: inactive; IMPase inh: inactive; ALDH1A1 inh-1: inconclusive; 12-hLO inh: inactive; PNC inhibitor: inconclusive; HPGD inh: inactive; ALDH1A1 inh-2: 0.35µM

Results for COc1ccc(CNC(=O)C(c2ccco2)N(Cc2cccs2)C(=O)Cc2cccs2)cc1 (stereo unspecified) ?
IMPase Li inh: inactive; IMPase inh: inactive; ALDH1A1 inh-1: 0.63µM; 12-hLO inh: inactive; PNC inhibitor: inactive; HPGD inh: inactive; ALDH1A1 inh-2: 1.3µM

What do the screens show for `CCCN1C(=O)c2ccc(C(=O)Nc3cc(C)on3)cc2C1=O`?
IMPase Li inh: inactive; IMPase inh: inactive; ALDH1A1 inh-1: 0.4µM; 12-hLO inh: inactive; PNC inhibitor: inconclusive; HPGD inh: inactive; ALDH1A1 inh-2: 0.79µM

Results for CCN(CC)c1ccc(/C=C(\C#N)c2ccccn2)cc1 ?
IMPase Li inh: inactive; ALDH1A1 inh-1: inconclusive; 12-hLO inh: inactive; PNC inhibitor: inconclusive; HPGD inh: inactive

How did CCCCc1nc2c(c3c1C[C@H](C)OC3)CN(C(=O)c1ccco1)CC2 do in these assays?
IMPase Li inh: inactive; ALDH1A1 inh-1: inactive[13.5 µM]; 12-hLO inh: inactive[11.4 µM]; HPGD inh: inactive

What do the screens show for `COc1cccc(O)c1O`?
IMPase Li inh: inactive; ALDH1A1 inh-1: 0.45µM; 12-hLO inh: inconclusive; HPGD inh: 16µM; ALDH1A1 inh-2: 1.6µM
